From PubChem BioAssay (NCI)
Where “and” joins values, the source holds several entries; their conditions need not be identical. Identical values can stand only once. Compounds without any hit were thinned out: in the full panel of roughly 83,000, 20% have a hit.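 Testing used 96-well plates and a 48-hour single-concentration exposure. Example: -40 means 40% of the starting cells died.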 Calls of active or inactive are those of the source. How the source made its calls: active means growth percent below 10; inactive means the rest.

The compounds below were run on UO-31 renal (assay: NCI-60 one-dose screen, 48 h (100 = growth as untreated, 0 = no growth, -100 = all killed)). Settings: 10 µM unless noted.

| Compound | growth |
| --- | --- |
| O=[N+]([O-])c1ccccc1/C=N\Nc1ccccc1 | 50.6% (inactive) and 47.3% (inactive) |
| CCN(CC)CCNc1cc(-c2cccc(OC(F)(F)F)c2)nc2ccc(N3CCCC3)cc12 | 10.4% (inactive) and -12.9% (active) and 29.7% (inactive) |
| CC(=O)Nc1cc(S(=O)(=O)O)cc2cc(S(=O)(=O)O)c(N=Nc3ccccc3)c(O)c12 | 94.2% (inactive) and 83.2% (inactive) |
| CC(C)CNC(=O)c1ccccc1C(=O)NC1(C(=O)NCC(C)C)CCCC1 | 83.5% (inactive) and 86.1% (inactive) |
| COc1cc2nc(N3CCN(C(=O)C4COc5ccccc5O4)CC3)nc(N)c2cc1OC (stereo unspecified) | 94.5% (inactive) and 98.7% (inactive) and 85% (inactive) |
| O=C(Cc1cccc2ccccc12)N/N=C/c1ccc2c(c1)CCC2 | 63.3% (inactive) |
| CC1=C(/C=C/C(C)=C/C=C/C(C)=C/C(=O)O)C(C)(C)CCC1 | 80.9% (inactive) and 64.5% (inactive) and 86.8% (inactive) |
| O=C(Nc1ccc(Br)cc1)c1cc(Br)ccc1O | -12.3% (active) and 0.207% (active) |
| Cc1cc(-c2ccc(NS(=O)(=O)c3ccccc3)c(C)c2)ccc1NS(=O)(=O)c1ccccc1 | 66.7% (inactive) and 108% (inactive) |
| O=C(CCl)c1ccc2c(c1)Nc1ccccc1S2 | 97.7% (inactive) and 81% (inactive) |
| CC1CCCc2sc3nc(NNC(=O)c4cnccn4)n(-c4ccccc4)c(=O)c3c21 (stereo unspecified) | 8.23% (active) and 5.71% (active) |
